The record followed here is PubChem BioAssay (NCATS).

Inconclusive results are not listed. Calls of active or inactive are those of the source. Calls follow the shape of the dose curve; as a rule, active = well fitted curve in the direction sought with a large enough effect; inconclusive = small, poorly fitted or top-dose-only effect, or another doubt; inactive = no such curve, though single readings can be large; an effect the other way counts as inactive or inconclusive.

The nature of experiment [1]: Quantitative High-Throughput drug screen in 47 multiple myeloma cell lines against the NCATS MIPE library collection: JIM3_ECACC cell viability assay (AID 1918963; also: nearly all actives have a fitted effect of over 35% in size). Conditions: JIM3 myeloma viability, CellTiter-Glo ATP, 48 h; series mostly up to 45.8 µM. The essentials:
(§1)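 Relative luminescence from CellTiter-Glo served as the viability signal, referenced to DMSO-treated (100%) and cell-free medium (0%) controls. Treatment lasted 48 hours at 37C with 500 cells per well.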
For orientation: Cellular ATP, detected with luciferase, serves as a proxy for viable cell number.

Experiment [2] can be described thus: Quantitative High-Throughput drug screen in 47 multiple myeloma cell lines against the NCATS MIPE library collection: H1112_PLB cell viability assay (AID 1918967; also: nearly all actives have a fitted effect of over 30% in size). The conditions noted are these: H1112 myeloma cells viability, ATP luminescence, 48 h; series mostly up to 45.8 µM. The essentials: (§2)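 CellTiter-Glo ATP luminescence gave viability after 48 h compound treatment at 37C of 500 multiple myeloma cells per well. Normalisation used DMSO-only wells as 100% and media-only wells as 0% viability; primary qHTS of approved and investigational drugs.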

The nature of experiment [3]: Quantitative High-Throughput drug screen in 47 multiple myeloma cell lines against the NCATS MIPE library collection: Karpas25_ECACC cell viability assay (AID 1918968; also: nearly all actives have a fitted effect of over 35% in size). The conditions noted are these: Karpas25 myeloma viability, CellTiter-Glo ATP, 48 h; series mostly up to 45.8 µM. Summed up: as §2
Experiment [4] can be described thus: Quantitative High-Throughput drug screen in 47 multiple myeloma cell lines against the NCATS MIPE library collection: KMS12PE_JCRB cell viability assay (AID 1918972). Also: nearly all actives have a fitted effect of over 30% in size. Conditions: KMS12PE myeloma viability, CellTiter-Glo ATP, 48 h; series mostly up to 45.8 µM. The essentials: as §1
Experiment [5] in a line: Quantitative High-Throughput drug screen in 47 multiple myeloma cell lines against the NCATS MIPE library collection: KMS12BM_JCRB cell viability assay (AID 1918971). Also: nearly all actives have a fitted effect of over 35% in size. Conditions: KMS12BM myeloma viability, CellTiter-Glo ATP, 48 h; series mostly up to 45.8 µM. The essentials:
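Steps: seed 500 cells per well; pin-transfer MIPE 4.0 library; incubate 48 h at 37C, 5% CO2, humidified; add CellTiter-Glo, 5 min room temperature; read luminescence.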

Experiment [6] is described as follows: Quantitative High-Throughput drug screen in 47 multiple myeloma cell lines against the NCATS MIPE library collection: JIM1_ECACC cell viability assay (AID 1918964). The conditions noted are these: JIM1 myeloma viability, CellTiter-Glo ATP luminescence, 48 h; series mostly up to 45.8 µM. The essentials: as §2
Experiment [7] can be described thus: Quantitative High-Throughput drug screen in 47 multiple myeloma cell lines against the NCATS MIPE library collection: INA6_PLB cell viability assay (AID 1918965; also: nearly all actives have a fitted effect of over 55% in size). The conditions noted are these: INA6 myeloma viability, CellTiter-Glo ATP luminescence, 48 h; series mostly up to 45.8 µM. Summed up:
as §1

The nature of experiment [8]: Quantitative High-Throughput drug screen in 47 multiple myeloma cell lines against the NCATS MIPE library collection: JJN3_DSMZ cell viability assay (AID 1918966; also: nearly all actives have a fitted effect of over 50% in size). The conditions noted are these: JJN3 myeloma cells viability, CellTiter-Glo ATP, 48 h; series mostly up to 45.8 µM. Summed up: as §2
Experiment [9] in a line: Quantitative High-Throughput drug screen in 47 multiple myeloma cell lines against the NCATS MIPE library collection: KMS27_JCRB cell viability assay (AID 1918970). Also: nearly all actives have a fitted effect of over 30% in size. Conditions: KMS27 myeloma cells, CellTiter-Glo ATP viability, 48 h; viability (% of DMSO): at 45.8 µM (top of the series). Summed up: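 Viability inhibition screen, 48 h compound exposure, luminescent ATP read-out.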
Potency is read from the fitted curve at half-maximal effect.

Consider `COc1ccc2c(c1)CC[C@H]1[C@@H]2CC[C@]2(C)[C@@H](NCCCCCCN3C(=O)C=CC3=O)CC[C@H]12`, for which the Potency result in experiment [1], in experiment [2], in experiment [3] and in experiment [4] was “inactive” in each case.

With `C#CCN(C)CC1=Cc2ccccc2Oc2ccccc21`, the Potency entry in [1], in experiment [2] and in experiment [4] was “inactive” throughout. The Potency in experiment [5] is 16.6 µM (active).

For `Cc1cn([C@@H]2C[C@@H](O)[C@H](CO)O2)c(=O)[nH]c1=O`, the Potency result in [6], in [8], in experiment [2], in experiment [3], in experiment [9] and in [4] was “inactive” each time. Also, the Potency in experiment [7] was 0.0166 µM (active).

For `C[C@H](c1ccc(F)cc1CCCC(=O)O)N(c1cc(F)ccc1F)S(=O)(=O)c1ccc(Cl)cc1`, the Potency is 26.4 µM (active) in [1], 20.9 µM (active) in experiment [3] and 1.48 µM (active) in [5]. Also, the Potency result in [9] and in experiment [4] was “inactive” in each case.

With `O=C(O)C1=CO[C@@H](O[C@@H]2O[C@H](CO)[C@H](O)[C@H](O)[C@H]2O)[C@@H]2C(CO)=CC[C@H]12`, the Potency result in experiment [1], in experiment [2], in experiment [3] and in experiment [9] was “inactive” in each case. Further, the Potency in experiment [4] is 0.0743 µM (active).

As to `CC(=O)OCC(=O)[C@@]1(O)CC[C@H]2[C@@H]3CCC4=CC(=O)C=C[C@]4(C)[C@@H]3[C@@H](O)C[C@@]21C`, the Potency entry in [6], in experiment [2], in experiment [9] and in [4] was “inactive” throughout. Further, the Potency was 7.43 µM (active) in experiment [7], 0.526 µM (active) in experiment [3] and 0.187 µM (active) in experiment [5].

Take `CO[C@H]1/C=C\O[C@@]2(C)Oc3c(C)c(O)c4c(O)c(c5c(nc6cc(C)ccn65)c4c3C2=O)NC(=O)C(C)=CC=C[C@H](C)[C@H](O)[C@@H](C)[C@@H](O)[C@@H](C)[C@H](OC(C)=O)[C@H]1C`: the Potency entry in experiment [1] and in experiment [2] was “inactive” each time. Moreover, the Potency in [9] is 18.7 µM (active); in [4], 11.8 µM (active).

With `CN(C)c1ccc(-c2nc3ncc(Cl)c(N4CCN(CC(=O)Nc5nccs5)CC4)c3[nH]2)cc1`, the Potency entry in experiment [6] was “inactive”. Besides, the Potency is 2.64 µM (active) in experiment [7], 18.7 µM (active) in experiment [8], 2.64 µM (active) in experiment [3] and 4.18 µM (active) in [5].

For the compound `C[C@@H]1[C@H](O)[C@@H](C)C=CC=CC=CC=CC=CC=CC=C[C@H](O[C@@H]2O[C@H](C)[C@H](O)[C@H](N)[C@@H]2O)C[C@@H]2O[C@](O)(C[C@@H](O)C[C@@H](O)[C@H](O)CC[C@@H](O)C[C@@H](O)CC(=O)O[C@H]1C)C[C@H](O)[C@@H]2C(=O)O`, the Potency was 3.32 µM (active) in [1], 3.32 µM (active) in experiment [2], 3.32 µM (active) in experiment [3] and 2.09 µM (active) in experiment [5].

As to `C[C@@H]1[C@H](C)CC[C@]2(C(=O)O)CC[C@]3(C)C(=CC[C@@H]4[C@@]5(C)CC[C@H](O)C(C)(C)[C@H]5CC[C@]43C)[C@@H]12`, the Potency result in experiment [1], in experiment [2], in experiment [3] and in [9] was “inactive” each time. Moreover, the Potency in [5] was 19.1 µM (active).

Take `COc1c(C)c2c(c(O)c1CC=C(C)CCC(=O)O)C(=O)OC2`: the Potency in experiment [6] is 9.35 µM (active); in [7], 0.935 µM (active); in [8] it was 4.69 µM (active); in experiment [2], 4.18 µM (active); in experiment [3], 13.2 µM (active); in experiment [5], 3.32 µM (active). Besides, in experiment [4], the Potency is 14.8 µM (active).

For the compound `O=C1C(CCC(O)c2ccc(F)cc2)C(c2ccc(O)cc2)N1c1ccc(F)cc1` (stereo not drawn), the Potency entry in experiment [6], in [7], in experiment [2], in experiment [3] and in [5] was “inactive” in each case. In addition, the Potency in experiment [4] was 20.9 µM (active).

For the compound `CCC[C@@H](NC(=O)[C@@H]1[C@H]2CCC[C@@H]2CN1C(=O)[C@@H](NC(=O)[C@@H](NC(=O)c1cnccn1)C1CCCCC1)C(C)(C)C)C(=O)C(=O)NC1CC1`, the Potency is 20.9 µM (active) in experiment [1], 18.7 µM (active) in experiment [2], 18.7 µM (active) in experiment [3] and 14.8 µM (active) in [4]. Besides, the Potency result in [9] was “inactive”.

Take `CN1c2ccccc2C(=O)N2CCc3c([nH]c4ccccc34)C21` (stereo not drawn): the Potency in experiment [1] and in [3] was 23.5 µM (active) each time. Also, the Potency entry in experiment [9] and in [4] was “inactive” in each case.

As for `COc1ccnc(CS(=O)c2nc3ccc(OC(F)F)cc3[nH]2)c1OC` (stereo not drawn), the Potency result in [1] and in experiment [5] was “inactive” each time.

Consider `CN1CC(=O)N2C(Cc3c([nH]c4ccccc34)[C@H]2c2ccc3c(c2)OCO3)C1=O` (stereo partly drawn), for which the Potency result in experiment [1], in experiment [2], in [9] and in experiment [4] was “inactive” throughout. Besides, the Potency in [5] is 1.32 µM (active).

Regarding `O=C(Nc1ccc(OC(F)(F)F)cc1)c1sccc1NCc1ccnc2ccccc12`, the Potency in experiment [7] is 18.7 µM (active); in experiment [8] it was 9.35 µM (active); in experiment [3], 13.2 µM (active); in experiment [5] it was 14.8 µM (active); in experiment [4], 18.7 µM (active).

As for `CN1CCc2c(n(Cc3ccc(C(=O)NO)cc3)c3ccccc23)C1`, the Potency was 4.69 µM (active) in experiment [7]; 16.6 µM (active) in experiment [8]; 16.6 µM (active) in experiment [3]; 0.743 µM (active) in experiment [9]; 18.7 µM (active) in experiment [5].

For `CN(C)N=Nc1nc[nH]c1C(N)=O`, the values for the Potency in [7] and in experiment [4] were 2.64 µM (active) and 0.166 µM (active), respectively. Further, the Potency entry in [2], in experiment [3] and in experiment [5] was “inactive” throughout.

As for `CC1(C)[C@H]2CC[C@]3(C)[C@@H](C(=O)C=C4[C@@H]5C[C@@](C)(C(=O)O)CC[C@]5(C)CC[C@]43C)[C@@]2(C)CC[C@@H]1O`, the Potency result in [7], in experiment [2], in [9] and in experiment [4] was “inactive” each time.
